Laboratory results reported in PubChem BioAssay (NCATS).
Results filed as inconclusive are left out. Entries that show only a call come without a potency. Activity calls are given as the source filed them. Unless noted, calls follow the shape of the dose curve; as a rule, active = well fitted curve in the direction sought with a large enough effect; inconclusive = small, poorly fitted or top-dose-only effect, or another doubt; inactive = no such curve, though single readings can be large; an effect the other way counts as inactive or inconclusive.

tested on: not listed separately; assay: Primary qHTS for small molecule stabilizers of the endoplasmic reticulum resident proteome: Secreted ER Calcium Modulated Protein (SERCaMP) assay (AID 1508630); settings: SH-SY5Y GLuc-SERCaMP (Gaussia luciferase released on ER calcium loss) secretion, thapsigargin, luminescence; series mostly up to 38.4 µM
In short: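 The SH-SY5Y reporter protocol was run at 3 concentrations up to 38.3 uM (primary) or 11 concentrations (follow-up): 16 h compound, 100 nM thapsigargin for 4 h, then extracellular luciferase luminescence.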

| Compound | Potency |
| --- | --- |
| C[C@]12CCC3C(CC[C@H]4C[C@H](O)CC[C@]34C)C1CC[C@@H]2C(=O)CO (some centres undefined) | inactive |
| CC(N[C@H]1C[C@H]1c1ccccc1)c1ccc2c(c1)OCCO2 (some centres undefined) | inactive |
| CN[C@@H]1C[C@@H](c2ccc(Cl)c(Cl)c2)c2ccccc21 | inactive |
| NC1CC1c1ccccc1 (centres undefined) | inactive |
| COC[C@H]1OC(=O)c2coc3c2[C@@]1(C)C1=C(C3=O)[C@@H]2CC[C@H](O)[C@@]2(C)C[C@@H]1OC(C)=O | inactive |
| O=C(O)Cc1cnc[nH]1 | inactive |
| O=C(O)[C@@H]1CCN1 | inactive |
| CC(=O)NCCc1c[nH]c2ccccc12 | inactive |
| Oc1ccc2c3c1O[C@H]1c4[nH]c5c(c4C[C@@]4(O)[C@@H](C2)N(CC2CC2)CC[C@]314)C[C@@]1(O)[C@H]2Cc3ccc(O)c4c3[C@@]1(CCN2CC1CC1)[C@H]5O4 | inactive |
| NC(CP(=O)(O)O)C(=O)O (centres undefined) | inactive |
| COc1cc(C(O)CN)ccc1O (centres undefined) | inactive |
| CCCN1CCC[C@H](c2cccc(O)c2)C1 | inactive |
| O=C(Cc1ccc(Cl)c(Cl)c1)N1CCCCC1CN1CCCC1 (centres undefined) | inactive |
| S=C(NC1CCCCC1)N1CCC(c2cnc[nH]2)CC1 | inactive |
| N=c1c2c(-c3ccccc3)c(-c3ccccc3)n(Cc3ccccc3)c2ncn1C1CCC(O)CC1 (centres undefined) | inactive |
| NCCc1c[nH]c2ccccc12 | inactive |
| NCc1cc(=O)[nH]o1 | inactive |
| C[C@@H]1O[C@H](C[N+](C)(C)C)C[C@H]1O | inactive |
| CC(C)Oc1cccc(NC(=O)c2ccccc2C(F)(F)F)c1 | inactive |
| C[C@@H](N)Cc1cnc[nH]1 | inactive |
| CC(=O)[C@H]1CCC2C3CC[C@H]4C[C@H](O)CC[C@]4(C)C3CC[C@@]21C (some centres undefined) | inactive |

tested on: not listed separately; assay: A High-Content qHTS Against Drug Library for the Identification of Small Molecules that Inhibit DYT1 Early Onset Primary Dystonia-Associated Cell Pathology (AID 1645839; calls by dose curve; also: potency is read from the fitted curve at half-maximal effect); settings: HEK293 Flp-In EGFP-delE TorsinA, punctate imaging, 48 h; series mostly up to 91.7 µM
In short: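 Cells were seeded and left for 24 h, then dosed with compound alongside tetracycline induction of mutant EGFP-TorsinA. They were incubated for 48 h, fixed in 4% paraformaldehyde, permeabilized and imaged for mislocalization (%pathology) and cell count.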

| Compound | % pathology change, negative = correction | Potency |
| --- | --- | --- |
| CC1=C(C(=O)O)N2C(=O)[C@@H](N)[C@H]2SC1 | 1.33% [at 19.1 µM] (inactive) | – |
| c1cc2ccc3cccc4ccc(c1)c2c34 | – | inactive |
| OCCCBr | – | inactive |
| CC(Cc1ccc(O)cc1)NCC(O)c1cc(O)cc(O)c1 (centres undefined) | – | inactive |
| COCCOCCO | – | inactive |
| CCC1(CCC(C)C)C(=O)NC(=O)NC1=O | – | inactive |
| COC(C)(C)CCCC(C)C/C=C/C(C)=C/C(=O)OC(C)C (centres undefined) | – | inactive |
| CC(=O)[O][Hg][c]1ccccc1 | – | 2.82 µM (active) |
| CC(O)CN1CCN(CC(=O)[O-])CCN(CC(=O)[O-])CCN(CC(=O)[O-])CC1.[Gd+3] (centres undefined) | – | inactive |
| O=[N+]([O-])c1c(Cl)c(Cl)cc(Cl)c1Cl | – | inactive |
| O=C(O)CCCOc1ccc(Cl)cc1Cl | – | inactive |
| Cc1ccc(Cl)c(O)c1 | – | inactive |
| CCCCC(CC)COC(=O)c1ccccc1C(=O)OCC(CC)CCCC (centres undefined) | – | inactive |
| CCOCCOC(C)=O | – | inactive |
| C=CCC1=C(C)C(OC(=O)C2C(C=C(C)C)C2(C)C)CC1=O (centres undefined) | – | inactive |
| CCOP(=O)(NC(C)C)Oc1ccc(SC)c(C)c1 (centres undefined) | – | inactive |

target: Cytochrome P450 2D6 (Homo sapiens) (UniProt P10635); assay: Cytochrome P450 family 2 subfamily D member 6 (CYP2D6) small molecule antagonists: luciferase biochemical (cell-free) qHTS assay (AID 1645840; active = well fitted curve in the direction sought with a large enough effect in the repeat runs; an effect the other way counts as inactive or inconclusive; also: nearly all actives have a fitted effect of over 55% in size; also: potency is read from the fitted curve at half-maximal effect); settings: P450-Glo CYP2D6 enzyme, luciferin luminescence, 1 h; series mostly up to 57.4 µM
In short: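 P450-Glo CYP2D6 system: proluciferin substrate converted by enzyme to luciferin, read by luminescence proportional to activity. Enzyme-substrate mix with compound 10 min at room temperature, then NADPH regeneration 1 h before detection reagent.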

Sequence of Cytochrome P450 2D6 (Homo sapiens) (P10635 whole entry, looked up): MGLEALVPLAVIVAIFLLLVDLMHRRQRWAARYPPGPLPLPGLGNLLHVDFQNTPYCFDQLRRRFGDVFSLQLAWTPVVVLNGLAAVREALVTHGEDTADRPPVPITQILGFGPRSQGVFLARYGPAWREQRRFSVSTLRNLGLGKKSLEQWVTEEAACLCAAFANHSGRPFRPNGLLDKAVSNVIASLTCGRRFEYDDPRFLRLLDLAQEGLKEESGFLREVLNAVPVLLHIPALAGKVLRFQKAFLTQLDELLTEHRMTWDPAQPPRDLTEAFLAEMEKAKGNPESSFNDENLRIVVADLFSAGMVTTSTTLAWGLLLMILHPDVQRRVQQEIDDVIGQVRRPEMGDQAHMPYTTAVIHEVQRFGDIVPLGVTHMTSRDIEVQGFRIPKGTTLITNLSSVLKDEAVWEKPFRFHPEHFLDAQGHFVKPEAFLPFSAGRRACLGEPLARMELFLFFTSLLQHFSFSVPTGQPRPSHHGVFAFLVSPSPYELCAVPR

| Compound | Potency |
| --- | --- |
| CC1=C(C(=O)O)N2C(=O)[C@@H](N)[C@H]2SC1 | inactive |
| c1cc2ccc3cccc4ccc(c1)c2c34 | inactive |
| OCCCBr | inactive |
| CC(Cc1ccc(O)cc1)NCC(O)c1cc(O)cc(O)c1 (centres undefined) | 11 µM (active) |
| COCCOCCO | inactive |
| CCC1(CCC(C)C)C(=O)NC(=O)NC1=O | inactive |
| COC(C)(C)CCCC(C)C/C=C/C(C)=C/C(=O)OC(C)C (centres undefined) | inactive |
| CC(=O)[O][Hg][c]1ccccc1 | 0.617 µM (active) |
| CC(O)CN1CCN(CC(=O)[O-])CCN(CC(=O)[O-])CCN(CC(=O)[O-])CC1.[Gd+3] (centres undefined) | inactive |
| O=[N+]([O-])c1c(Cl)c(Cl)cc(Cl)c1Cl | inactive |
| O=C(O)CCCOc1ccc(Cl)cc1Cl | inactive |
| Cc1ccc(Cl)c(O)c1 | inactive |
| CCCCC(CC)COC(=O)c1ccccc1C(=O)OCC(CC)CCCC (centres undefined) | inactive |
| CCOCCOC(C)=O | inactive |
| C=CCC1=C(C)C(OC(=O)C2C(C=C(C)C)C2(C)C)CC1=O (centres undefined) | 23.8 µM (active) |
| CCOP(=O)(NC(C)C)Oc1ccc(SC)c(C)c1 (centres undefined) | 3.88 µM (active) |

target: Cytochrome P450 2C9 (Homo sapiens) (UniProt P11712); assay: Cytochrome P450 family 2 subfamily C member 9 (CYP2C9) small molecule antagonists: luciferase biochemical (cell-free) qHTS assay (AID 1645842; active = well fitted curve in the direction sought with a large enough effect in the repeat runs; an effect the other way counts as inactive or inconclusive; also: nearly all actives have a fitted effect of over 55% in size; also: potency is read from the fitted curve at half-maximal effect); settings: P450-Glo CYP2C9 enzyme assay, luciferin luminescence; series mostly up to 57.4 µM
In short: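 P450-Glo CYP2C9 system: proluciferin substrate with enzyme in mix containing 0.4% BSA, 10 min at room temperature, then NADPH regeneration solution added and incubated 1 h at 37C. Detection reagent stopped reaction; luminescence read after 20 min as RLU.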

Sequence of Cytochrome P450 2C9 (Homo sapiens) (P11712 whole entry, looked up): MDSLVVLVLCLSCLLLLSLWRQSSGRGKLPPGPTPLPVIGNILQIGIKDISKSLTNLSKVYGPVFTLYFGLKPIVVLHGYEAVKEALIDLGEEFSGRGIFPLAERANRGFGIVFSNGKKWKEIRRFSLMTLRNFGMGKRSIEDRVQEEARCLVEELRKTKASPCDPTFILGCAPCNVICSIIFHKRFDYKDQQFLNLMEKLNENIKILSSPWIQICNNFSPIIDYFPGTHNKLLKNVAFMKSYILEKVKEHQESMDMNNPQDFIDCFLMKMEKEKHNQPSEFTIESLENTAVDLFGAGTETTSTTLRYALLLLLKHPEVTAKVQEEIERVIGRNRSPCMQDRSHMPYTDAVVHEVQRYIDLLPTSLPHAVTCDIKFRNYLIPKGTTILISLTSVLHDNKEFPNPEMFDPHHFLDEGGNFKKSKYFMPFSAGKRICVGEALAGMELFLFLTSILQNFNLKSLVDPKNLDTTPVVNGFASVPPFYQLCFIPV

| Compound | Potency |
| --- | --- |
| CC1=C(C(=O)O)N2C(=O)[C@@H](N)[C@H]2SC1 | inactive |
| CC(Cc1ccc(O)cc1)NCC(O)c1cc(O)cc(O)c1 (centres undefined) | inactive |
| COCCOCCO | inactive |
| CCC1(CCC(C)C)C(=O)NC(=O)NC1=O | inactive |
| CC(O)CN1CCN(CC(=O)[O-])CCN(CC(=O)[O-])CCN(CC(=O)[O-])CC1.[Gd+3] (centres undefined) | inactive |
| O=[N+]([O-])c1c(Cl)c(Cl)cc(Cl)c1Cl | inactive |
| CCOCCOC(C)=O | inactive |
| CCOP(=O)(NC(C)C)Oc1ccc(SC)c(C)c1 (centres undefined) | 9.47 µM (active) |

target: Papain (Carica papaya) (UniProt P00784); assay: Primary qHTS assay for inhibitors of the protease papain (AID 1645873); settings: papain Z-FR-AMC cleavage, AMC fluorescence; series mostly up to 49.8 µM;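 also: papain turnover of Z-FR-AMC read as the AMC fluorescence gain over 10 min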
Sequence (P00784 whole entry, looked up): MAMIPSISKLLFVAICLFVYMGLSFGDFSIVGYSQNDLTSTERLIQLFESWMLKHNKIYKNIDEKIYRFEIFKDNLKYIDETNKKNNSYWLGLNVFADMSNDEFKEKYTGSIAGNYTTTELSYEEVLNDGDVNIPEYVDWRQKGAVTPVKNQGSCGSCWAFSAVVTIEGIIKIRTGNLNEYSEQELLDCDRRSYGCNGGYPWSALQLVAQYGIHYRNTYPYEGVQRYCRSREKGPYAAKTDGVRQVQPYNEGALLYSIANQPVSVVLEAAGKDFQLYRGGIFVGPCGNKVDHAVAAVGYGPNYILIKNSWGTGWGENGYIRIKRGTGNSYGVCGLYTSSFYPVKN

| Compound | Potency |
| --- | --- |
| C[C@]12CCC3C(CC[C@H]4C[C@H](O)CC[C@]34C)C1CC[C@@H]2C(=O)CO (some centres undefined) | inactive |
| CN[C@@H]1C[C@@H](c2ccc(Cl)c(Cl)c2)c2ccccc21 | inactive |
| NC1CC1c1ccccc1 (centres undefined) | inactive |
| CC(Cc1ccc(O)cc1)NCC(O)c1cc(O)cc(O)c1 (centres undefined) | inactive |
| O=C(O)Cc1cnc[nH]1 | inactive |
| O=C(O)[C@@H]1CCN1 | inactive |
| CC(=O)NCCc1c[nH]c2ccccc12 | inactive |
| Oc1ccc2c3c1O[C@H]1c4[nH]c5c(c4C[C@@]4(O)[C@@H](C2)N(CC2CC2)CC[C@]314)C[C@@]1(O)[C@H]2Cc3ccc(O)c4c3[C@@]1(CCN2CC1CC1)[C@H]5O4 | inactive |
| NC(CP(=O)(O)O)C(=O)O (centres undefined) | inactive |
| COc1cc(C(O)CN)ccc1O (centres undefined) | inactive |
| CCCN1CCC[C@H](c2cccc(O)c2)C1 | inactive |
| O=C(Cc1ccc(Cl)c(Cl)c1)N1CCCCC1CN1CCCC1 (centres undefined) | inactive |
| S=C(NC1CCCCC1)N1CCC(c2cnc[nH]2)CC1 | inactive |
| NCCc1c[nH]c2ccccc12 | inactive |
| NCc1cc(=O)[nH]o1 | inactive |
| C[C@@H]1O[C@H](C[N+](C)(C)C)C[C@H]1O | inactive |
| C[C@@H](N)Cc1cnc[nH]1 | inactive |
| CC(=O)[C@H]1CCC2C3CC[C@H]4C[C@H](O)CC[C@]4(C)C3CC[C@@]21C (some centres undefined) | inactive |
